Experimental data taken from PubChem BioAssay AID602144 (Vanderbilt Specialized Chemistry Center, 2011).
Activity calls are given as the source filed them. Cut-off read from the data, not from the text of the source: active = remaining activity below about 50%; inactive = the rest.

The molecules below were run against Phospholipase D1 (Homo sapiens) (UniProt Q13393) (assay: PLD1 inhibitors in cells, Calu-1 cells, single concentration (AID 602144;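 note: tested at 200 nM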)). Conditions: cellular PLD1 activity, stronger effect = lower value.
Chain of Phospholipase D1 (Homo sapiens) (Q13393 whole entry, looked up): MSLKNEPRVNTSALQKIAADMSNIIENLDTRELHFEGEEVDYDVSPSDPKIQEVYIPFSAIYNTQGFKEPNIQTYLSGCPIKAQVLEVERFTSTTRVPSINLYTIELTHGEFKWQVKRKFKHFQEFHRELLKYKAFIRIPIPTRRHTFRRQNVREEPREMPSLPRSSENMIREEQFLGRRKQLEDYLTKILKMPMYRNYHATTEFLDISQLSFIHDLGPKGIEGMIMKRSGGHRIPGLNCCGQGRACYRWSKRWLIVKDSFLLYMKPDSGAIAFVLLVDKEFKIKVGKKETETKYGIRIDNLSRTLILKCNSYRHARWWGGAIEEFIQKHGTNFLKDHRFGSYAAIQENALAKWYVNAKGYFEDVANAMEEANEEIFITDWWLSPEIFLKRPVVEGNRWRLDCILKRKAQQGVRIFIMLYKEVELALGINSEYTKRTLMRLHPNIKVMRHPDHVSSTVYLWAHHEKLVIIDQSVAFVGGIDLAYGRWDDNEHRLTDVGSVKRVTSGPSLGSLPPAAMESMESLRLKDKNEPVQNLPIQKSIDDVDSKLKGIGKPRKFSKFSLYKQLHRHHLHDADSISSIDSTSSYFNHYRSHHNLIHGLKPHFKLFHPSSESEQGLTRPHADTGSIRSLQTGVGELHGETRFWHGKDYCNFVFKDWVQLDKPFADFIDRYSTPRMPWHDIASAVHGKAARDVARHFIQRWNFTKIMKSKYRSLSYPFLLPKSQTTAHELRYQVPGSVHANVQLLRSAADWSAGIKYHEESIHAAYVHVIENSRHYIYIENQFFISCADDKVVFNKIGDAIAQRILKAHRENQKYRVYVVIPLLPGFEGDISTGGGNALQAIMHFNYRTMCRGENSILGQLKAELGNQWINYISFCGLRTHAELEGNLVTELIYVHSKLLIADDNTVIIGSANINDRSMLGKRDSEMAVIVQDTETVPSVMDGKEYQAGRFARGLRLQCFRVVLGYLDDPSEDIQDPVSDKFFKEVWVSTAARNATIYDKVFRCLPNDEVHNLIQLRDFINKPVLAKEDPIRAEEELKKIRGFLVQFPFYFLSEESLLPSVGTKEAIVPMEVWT
Chain of Phospholipase D1 (Homo sapiens) (Q13393 whole entry, looked up): as above

Compound	remaining activity
O=C(NCCN1CCC2(CC1)C(=O)NCN2c1cccc(Br)c1)c1ccc2ccccc2c1	76.6% (inactive)
O=C(NCCN1CCC2(CC1)C(=O)NCN2c1ccccc1)c1cccc(Cl)n1	132% (inactive)
O=C(NCCN1CCC2(CC1)C(=O)NCN2c1ccc(F)c(F)c1)c1ccc2ccccc2c1	84.3% (inactive)
CN(CCN1CCC2(CC1)C(=O)NCN2c1ccccc1)C(=O)c1ccc2ccccc2c1	84.1% (inactive)
O=C(NCCN1CCC2(CC1)C(=O)NCN2c1ccccc1)c1ccc2c(c1)C(=O)OC2=O	103% (inactive)
O=C(CCCl)NCCN1CCC2(CC1)C(=O)NCN2c1cccc(F)c1	75.7% (inactive)
O=C(NCCN1CCC2(CC1)C(=O)NCN2c1ccccc1)c1ccc2cc(F)ccc2c1	73.9% (inactive)
O=C(NCCN1CCC2(CC1)C(=O)NCN2c1ccc(Cl)cc1)c1cc2cc(F)ccc2[nH]1	79.4% (inactive)
CCCCOc1ccc(C(=O)NCCN2CCC3(CC2)C(=O)NCN3c2cccc(F)c2)cc1	110% (inactive)
O=C(NCCN1CCC2(CC1)C(=O)NCN2c1ccccc1)c1ccc(F)cc1O	107% (inactive)
O=C(NCCN1CCC2(CC1)C(=O)NCN2c1ccccc1)c1ccnnc1	104% (inactive)
O=C(NCCN1CCC2(CC1)C(=O)NCN2c1ccccc1)c1cc2ccccc2s1	50.8% (inactive)
O=C1NCN(c2ccccc2)C12CCN(CCN1CCCC1)CC2	116% (inactive)
O=C(NCCN1CCC2(CC1)C(=O)NCN2c1ccccc1)c1ncccc1F	110% (inactive)
CCOC(=O)CCN1CCC2(CC1)C(=O)NCN2c1ccccc1	83.2% (inactive)
Nc1ccc(C(=O)NCCN2CCC3(CC2)C(=O)NCN3c2ccccc2)cc1OC(F)(F)F	91.5% (inactive)
COc1cc(OC)cc(C(=O)NCCN2CCC3(CC2)C(=O)NCN3c2cccc(F)c2)c1	97% (inactive)
CCCCCC(=O)NCCN1CCC2(CC1)C(=O)NCN2c1cccc(F)c1	109% (inactive)

Compound	remaining activity
Cc1ccc(C(=O)NCCN2CCC3(CC2)C(=O)NCN3c2ccccc2)c(O)c1	89.1% (inactive)
O=C(Cc1cccs1)NCCN1CCC2(CC1)C(=O)NCN2c1cccc(F)c1	89.8% (inactive)
CCCCCC(=O)N(CCN1CCC2(CC1)C(=O)NCN2c1cccc(F)c1)C(=O)CCCCC	90.1% (inactive)
O=C(NCCN1CCC2(CC1)C(=O)NCN2c1ccccc1)c1ccc2c(c1)OCO2	92.4% (inactive)
CC(C)[C@@H](CN1CCC2(CC1)C(=O)NCN2c1ccccc1)NC(=O)c1cnc2ccccc2c1	18.3% (active)
O=C(NCCN1CCC2(CC1)C(=O)NCN2c1ccccc1)c1cscn1	92.4% (inactive)
O=C(NCCN1CCC2(CC1)C(=O)NCN2c1cccc(F)c1)c1ccc(-c2ccccc2)cc1	93% (inactive)
O=C(c1cnc2ccccc2c1)N1CC(N2CCC(n3c(=O)[nH]c4ccccc43)CC2)C1	119% (inactive)
O=C(NCCN1CCC2(CC1)C(=O)NCN2c1ccccc1)c1cccnn1	105% (inactive)
COc1cc(C(=O)NCCN2CCC3(CC2)C(=O)NCN3c2ccccc2)ccc1N	103% (inactive)
CC(C)[C@@H](CN1CCC2(CC1)C(=O)NCN2c1ccccc1)NC(=O)c1cc2ccccc2[nH]1	1.51% (active)
O=C(NCCN1CCC2(CC1)C(=O)NCN2c1ccc(F)c(F)c1)c1cc2cc(F)ccc2[nH]1	69.1% (inactive)
O=C(C#Cc1ccccc1)NCCN1CCC2(CC1)C(=O)NCN2c1ccccc1	87.1% (inactive)
O=C(NCCN1CCC2(CC1)C(=O)Oc1ccccc12)c1cnc2ccccc2c1	105% (inactive)
O=C(NCCN1CCC2(CC1)C(=O)NCN2c1cccc(F)c1)c1cc(C(F)(F)F)ccc1C(F)(F)F	86.3% (inactive)
O=C(CCc1ccc(F)cc1)NCCN1CCC2(CC1)C(=O)NCN2c1ccccc1	69.5% (inactive)
O=C(NCCN1CCC2(CC1)C(=O)NCN2c1ccccc1)c1ccc(-c2ccccc2)o1	132% (inactive)
O=C(NCCN1CCC2(CC1)C(=O)NCN2c1ccc(Br)cc1)c1cc2cc(F)ccc2[nH]1	55.7% (inactive)
